Source: PubChem BioAssay (NCATS)
Results filed as inconclusive are left out. Entries that show only a call come without a potency. Values without a mark were called inactive. The source made the active and inactive calls. Calls come from the whole dose curve; as a rule, active = well fitted curve in the direction sought with a large enough effect; inconclusive = small, poorly fitted or top-dose-only effect, or another doubt; inactive = no such curve, though single readings can be large; an effect the other way counts as inactive or inconclusive.

Tests used:
[1] = biological target: Rap guanine nucleotide exchange factor 3 (Homo sapiens) (UniProt O95398); assay: Confirmatory qHTS for antagonist of cAMP-regulated guanine nucleotide exchange factor 3 (EPAC1) (AID 1645880); note: nearly all actives have a fitted effect of over 55% in size; note: potency is the fitted concentration of half-maximal effect
Method in brief: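 Released BODIPY-GDP fluoresces less than Rap1-bound BODIPY-GDP; the signal is followed at 480/540 nm at 5-min intervals over 30 min, after 5 min at room temperature. Reactions contain 100 nM EPAC1, 250 nM RAP1B-BODIPY-GDP and 50 uM GDP; results are normalized to ATA and DMSO.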

[2] = biological target: Rap guanine nucleotide exchange factor 3 (Homo sapiens) (UniProt O95398); assay: Confirmatory qHTS for agonist of cAMP-regulated guanine nucleotide exchange factor 3 (EPAC1) (AID 1645881);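 note: EPAC1 catalysed release of BODIPY-GDP from Rap1B seen as fluorescence loss; nearly all actives have a fitted effect of over 75% in size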
[3] = biological target: Rap guanine nucleotide exchange factor 4 (Homo sapiens) (UniProt Q8WZA2); assay: Confirmatory qHTS for agonist of cAMP-regulated guanine nucleotide exchange factor 4 (EPAC2) (AID 1645884);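 note: nucleotide exchange releases bodipy-GDP from Rap1 and this lowers its fluorescence; nearly all actives have a fitted effect of over 65% in size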
[4] = biological target: Rap guanine nucleotide exchange factor 4 (Homo sapiens) (UniProt Q8WZA2); assay: Confirmatory qHTS for antagonist of cAMP-regulated guanine nucleotide exchange factor 4 (EPAC2) (AID 1645885); note: nearly all actives have a fitted effect of over 25% in size; note: potency is the fitted concentration of half-maximal effect
[5] = biological target: Rap guanine nucleotide exchange factor 3 (Homo sapiens) (UniProt O95398); assay: Counterscreen qHTS for antagonist of cAMP-regulated guanine nucleotide exchange factor 3 (EPAC1) (AID 1645888)
Method in brief: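 Measured: fluorescence of BODIPY-GDP bound to Rap1B, which falls as exchange proceeds. Conditions include 50 uM competing GDP, 5 and 30 min reads, and a later cAMP challenge for antagonist detection.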

Rap guanine nucleotide exchange factor 3 (Homo sapiens), sequence (O95398 whole entry, looked up): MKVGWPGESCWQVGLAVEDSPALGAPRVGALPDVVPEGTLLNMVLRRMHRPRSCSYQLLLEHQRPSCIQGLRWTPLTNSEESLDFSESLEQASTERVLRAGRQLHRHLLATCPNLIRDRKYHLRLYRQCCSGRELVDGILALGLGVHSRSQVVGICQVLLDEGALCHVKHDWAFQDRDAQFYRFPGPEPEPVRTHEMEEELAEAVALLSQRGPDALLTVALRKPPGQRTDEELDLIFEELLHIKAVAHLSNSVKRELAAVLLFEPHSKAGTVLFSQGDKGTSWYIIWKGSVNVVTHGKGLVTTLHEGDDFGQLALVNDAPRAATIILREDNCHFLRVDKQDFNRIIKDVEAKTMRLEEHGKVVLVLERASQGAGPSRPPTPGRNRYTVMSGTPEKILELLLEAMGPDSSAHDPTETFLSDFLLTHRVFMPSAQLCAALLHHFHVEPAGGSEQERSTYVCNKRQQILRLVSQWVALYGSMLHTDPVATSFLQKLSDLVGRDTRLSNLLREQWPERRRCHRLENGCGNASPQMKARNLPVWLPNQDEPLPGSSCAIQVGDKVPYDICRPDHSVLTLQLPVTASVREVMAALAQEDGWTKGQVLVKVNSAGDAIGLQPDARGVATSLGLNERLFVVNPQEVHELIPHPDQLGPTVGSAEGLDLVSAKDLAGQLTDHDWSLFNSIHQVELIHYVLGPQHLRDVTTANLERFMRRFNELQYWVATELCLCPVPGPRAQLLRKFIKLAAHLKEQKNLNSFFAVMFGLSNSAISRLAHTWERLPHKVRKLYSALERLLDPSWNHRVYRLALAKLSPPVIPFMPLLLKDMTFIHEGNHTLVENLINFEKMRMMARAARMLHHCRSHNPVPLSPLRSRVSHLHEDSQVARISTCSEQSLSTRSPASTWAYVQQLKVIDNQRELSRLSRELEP
Rap guanine nucleotide exchange factor 4 (Homo sapiens), sequence (Q8WZA2 whole entry, looked up): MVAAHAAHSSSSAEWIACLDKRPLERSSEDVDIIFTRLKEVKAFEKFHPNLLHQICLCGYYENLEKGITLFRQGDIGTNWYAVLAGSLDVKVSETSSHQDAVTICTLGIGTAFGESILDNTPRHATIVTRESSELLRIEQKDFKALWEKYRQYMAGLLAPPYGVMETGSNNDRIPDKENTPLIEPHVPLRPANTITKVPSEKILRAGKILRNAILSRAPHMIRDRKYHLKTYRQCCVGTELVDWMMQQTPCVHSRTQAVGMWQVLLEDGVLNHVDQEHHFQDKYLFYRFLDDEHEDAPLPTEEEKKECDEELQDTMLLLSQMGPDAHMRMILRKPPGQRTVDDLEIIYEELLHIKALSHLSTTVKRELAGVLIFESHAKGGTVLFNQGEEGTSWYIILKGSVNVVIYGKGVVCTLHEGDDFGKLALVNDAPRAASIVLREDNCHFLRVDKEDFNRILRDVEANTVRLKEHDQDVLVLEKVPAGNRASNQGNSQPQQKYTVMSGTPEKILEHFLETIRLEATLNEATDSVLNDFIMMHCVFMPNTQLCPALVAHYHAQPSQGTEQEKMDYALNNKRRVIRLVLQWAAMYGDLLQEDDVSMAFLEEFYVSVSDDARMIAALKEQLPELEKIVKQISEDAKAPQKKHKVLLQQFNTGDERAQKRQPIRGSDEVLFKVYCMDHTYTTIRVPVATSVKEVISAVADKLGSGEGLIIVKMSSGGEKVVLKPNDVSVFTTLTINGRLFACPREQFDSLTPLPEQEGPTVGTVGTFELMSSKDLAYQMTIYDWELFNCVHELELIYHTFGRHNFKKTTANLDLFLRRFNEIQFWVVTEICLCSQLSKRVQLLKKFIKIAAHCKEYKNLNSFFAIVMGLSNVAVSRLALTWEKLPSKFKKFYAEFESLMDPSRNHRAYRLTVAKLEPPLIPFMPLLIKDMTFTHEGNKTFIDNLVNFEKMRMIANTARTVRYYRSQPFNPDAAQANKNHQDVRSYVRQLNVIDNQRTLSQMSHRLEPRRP

For N#CC1(NC(=O)COC(=O)c2nc(Cl)c(Cl)c(N)c2Cl)CCCCC1, the Potency [1] was “inactive”, the Potency [2] was “inactive” and the Potency [3] was “inactive”. The Potency [4] was “inactive” and the Potency [5] was “inactive”.

In the case of CCOc1ccc(C(=O)NCC(=O)NCC(c2ccco2)N2CCCCC2)cc1OCC (stereo not given), the Potency [1] is reported as “inactive”, the Potency [2] is reported as “inactive” and the activation [3] is reported as -0.0767% [at 17.1 µM, percent relative to cAMP agonist control]. The Potency [4] was “inactive” and the activity change, negative = inhibition [5] was -4.11% [at 30.8 µM].

CCn1c2ccccc2c2cc(NC(=O)CSc3nnc(-c4cccc(C)c4)o3)ccc21 was tested, and the Potency [1] was “inactive”, the Potency [2] was “inactive” and the activation [3] was 3.98% [at 17.1 µM, percent relative to cAMP agonist control]. For the same compound, the Potency [4] was “inactive” and the activity change, negative = inhibition [5] was 9.03% [at 30.8 µM].

CCOC(=O)C1=C(C)N=C2SC=C(C)N2C1c1ccc(OC)cc1 (stereo not given) was tested, and the Potency [1] was “inactive”, the Potency [2] was “inactive” and the Potency [3] was “inactive”. For the same compound, the Potency [4] was “inactive” and the Potency [5] was “inactive”.

For Cc1ccc(C(=O)OCC(=O)Nc2sccc2C(N)=O)cc1NC(=O)c1ccco1, the Potency [1] was 26.9 µM (active), the Potency [2] was “inactive” and the Potency [3] was “inactive”. The Potency [4] was “inactive” and the Potency [5] was “inactive”.

For CS(=O)(=O)Nc1ccc(C2=NN(C(=O)c3cccc(F)c3)C(c3cccs3)C2)cc1 (stereo not given), the Potency [1] was “inactive”, the Potency [2] was “inactive” and the Potency [3] was “inactive”. The Potency [4] was “inactive” and the Potency [5] was “inactive”.

For COc1ccc(C=C2SC(=O)NC2=O)cc1OC, the Potency [1] was “inactive”, the Potency [2] was “inactive” and the activation [3] was 12% [at 17.1 µM, percent relative to cAMP agonist control]. The Potency [4] was “inactive” and the activity change, negative = inhibition [5] was 12.5% [at 30.8 µM].

Cc1ccccc1OCCC(=O)OCC(=O)NC1CCCCC1 was tested, and the Potency [1] was “inactive”, the Potency [2] was “inactive” and the activation [3] was 3.43% [at 17.1 µM, percent relative to cAMP agonist control]. For the same compound, the Potency [4] was “inactive” and the activity change, negative = inhibition [5] was 6.94% [at 30.8 µM].

With CCOC(=O)C(Cc1ccc(NC(=O)/C(=C\c2ccccc2)NC(=O)c2ccccc2)cc1)N1C(=O)c2ccccc2C1=O (stereo not given) the Potency [1] was “inactive”, the Potency [2] was “inactive” and the Potency [3] was “inactive”. The Potency [4] was “inactive” and the Potency [5] was “inactive”.

O=C(COC(=O)CSc1ccc([N+](=O)[O-])cc1)NCc1cccs1 was tested, and the Potency [1] was “inactive”, the Potency [2] was “inactive” and the Potency [3] was “inactive”. For the same compound, the Potency [4] was “inactive” and the Potency [5] was “inactive”.

In the case of Cc1ccc(NC(=O)CN(C)C(=O)COC(=O)C2=COCCO2)cc1, the Potency [1] is reported as “inactive”, the Potency [2] is reported as “inactive” and the activation [3] is reported as 6.32% [at 17.1 µM, percent relative to cAMP agonist control]. The Potency [4] was “inactive” and the activity change, negative = inhibition [5] was -1.81% [at 30.8 µM].

For O=C1CNC(=O)c2c(nc3n2CCC3)N1, the Potency [1] was “inactive”, the Potency [2] was “inactive” and the Potency [3] was “inactive”. The Potency [4] was “inactive” and the Potency [5] was “inactive”.

With CCCn1c(CN2CCN(C(=O)c3ccco3)CC2)nc2c1c(=O)n(C)c(=O)n2C the Potency [1] was “inactive”, the Potency [2] was “inactive” and the Potency [3] was “inactive”. For the same compound, the Potency [4] was 10.7 µM (active) and the Potency [5] was “inactive”.

O=C(c1ccco1)N(Cc1ccc([N+](=O)[O-])cc1)c1ccc(Cl)cc1 was tested, and the Potency [1] was “inactive”, the Potency [2] was “inactive” and the Potency [3] was “inactive”. For the same compound, the Potency [4] was “inactive” and the Potency [5] was “inactive”.

For COc1cc2c(-c3ccc4c(c3)OCO4)c(-c3ccsc3)oc(=O)c2cc1OC, the Potency [1] was “inactive”, the Potency [2] was “inactive” and the activation [3] was 13.2% [at 17.1 µM, percent relative to cAMP agonist control]. The Potency [4] was “inactive” and the activity change, negative = inhibition [5] was 10.4% [at 30.8 µM].

For CCc1ccccc1NC(=O)c1cc2sc(Cl)cc2n1CC, the Potency [1] was “inactive”, the Potency [2] was “inactive” and the Potency [3] was “inactive”. For the same compound, the Potency [4] was “inactive” and the Potency [5] was “inactive”.

For COc1ccc(C(=O)NCc2ccc3c(c2)CCN3C(=O)c2ccc(C)cc2)cc1, the Potency [1] was “inactive”, the Potency [2] was “inactive” and the Potency [3] was “inactive”. For the same compound, the Potency [4] was “inactive” and the Potency [5] was “inactive”.

O=C(CSc1nnc(-c2cccnc2)n1CCc1ccccc1)NCc1ccccc1 was tested, and the Potency [1] was “inactive”, the Potency [2] was “inactive” and the activation [3] was 4.59% [at 17.1 µM, percent relative to cAMP agonist control]. The Potency [4] was “inactive” and the activity change, negative = inhibition [5] was -2.95% [at 30.8 µM].

With CCOC(=O)c1cc2c(=O)n3ccccc3nc2n(Cc2ccco2)c1=NC(=O)c1ccc(Br)cc1 the Potency [1] was 75.7 µM (active), the Potency [2] was “inactive” and the Potency [3] was “inactive”. For the same compound, the outcome [4] was “inactive [at 12.7 µM]” and the Potency [5] was “inactive”.

CN1OC[C@@H]2CN(S(=O)(=O)c3cc(Cl)cc(Cl)c3)[C@H](c3ccc(-c4ccc(C#N)cc4)cc3)C[C@@H]21 was tested, and the Potency [1] was “inactive”, the Potency [2] was “inactive” and the Potency [3] was “inactive”. For the same compound, the Potency [4] was “inactive” and the Potency [5] was “inactive”.

O=C(CN1CCOCC1)Nc1ccccc1Sc1ccc(Cl)cc1 was tested, and the Potency [1] was “inactive”, the Potency [2] was “inactive” and the Potency [3] was “inactive”. For the same compound, the Potency [4] was “inactive” and the Potency [5] was “inactive”.

In the case of Cn1c(=O)c2c(nc(N3CCOCC3)n2CCSc2ncccn2)n(C)c1=O, the Potency [1] is reported as “inactive”, the Potency [2] is reported as “inactive” and the activation [3] is reported as 5.38% [at 17.1 µM, percent relative to cAMP agonist control]. The Potency [4] was 0.338 µM (active) and the activity change, negative = inhibition [5] was -3.24% [at 30.8 µM].

With Fc1ccc(C(Nc2ccccn2)c2c[nH]c3ccccc23)cc1 (stereo not given) the Potency [1] was “inactive”, the Potency [2] was “inactive” and the activation [3] was 7.5% [at 17.1 µM, percent relative to cAMP agonist control]. The Potency [4] was “inactive” and the activity change, negative = inhibition [5] was -2.83% [at 30.8 µM].

CN1C(=O)Cc2cc(S(=O)(=O)N3CCN(c4ccccc4F)CC3)ccc21 was tested, and the Potency [1] was “inactive”, the Potency [2] was “inactive” and the Potency [3] was “inactive”. For the same compound, the Potency [4] was “inactive” and the Potency [5] was “inactive”.

In the case of Cc1ccc(S(=O)(=O)N2CCN(CC(=O)Nc3ccccc3C(=O)NC3CC3)CC2)cc1, the Potency [1] is reported as “inactive”, the Potency [2] is reported as “inactive” and the activation [3] is reported as 6.96% [at 17.1 µM, percent relative to cAMP agonist control]. The Potency [4] was “inactive” and the activity change, negative = inhibition [5] was -3.04% [at 30.8 µM].

For COc1ccc(N2CCN(C(=O)COC(=O)c3ccc(C)o3)CC2)cc1, the Potency [1] was “inactive”, the Potency [2] was “inactive” and the activation [3] was 5.39% [at 17.1 µM, percent relative to cAMP agonist control]. For the same compound, the Potency [4] was “inactive” and the activity change, negative = inhibition [5] was -20% [at 30.8 µM].

In the case of COc1ccc(C(C#N)N2N=C(C)CC2c2ccccc2)cc1 (stereo not given), the Potency [1] is reported as “inactive”, the Potency [2] is reported as “inactive” and the Potency [3] is reported as “inactive”. The Potency [4] was 47.8 µM (active) and the Potency [5] was “inactive”.

CCCCOc1ccccc1Cn1c(=O)oc2ccc(C)cc21 was tested, and the Potency [1] was “inactive”, the Potency [2] was “inactive” and the Potency [3] was “inactive”. The Potency [4] was “inactive” and the Potency [5] was “inactive”.

With CC/C(=N/NC(=O)c1ccc2c(c1)OCO2)c1ccccc1O the Potency [1] was 15.1 µM (active), the Potency [2] was “inactive” and the Potency [3] was “inactive”. For the same compound, the Potency [4] was “inactive” and the Potency [5] was “inactive”.

In the case of CC(C)Cc1csc(NC(=O)c2ccc(Cl)cc2)c1C(=O)O, the Potency [1] is reported as “inactive”, the Potency [2] is reported as “inactive” and the activation [3] is reported as 0% [at 17.1 µM, percent relative to cAMP agonist control]. For the same compound, the Potency [4] was “inactive” and the activity change, negative = inhibition [5] was -11.2% [at 30.8 µM].

Cc1ccc2nc(-c3ccccc3)c(Cc3ccccn3)n2c1 was tested, and the Potency [1] was “inactive”, the Potency [2] was “inactive” and the Potency [3] was “inactive”. For the same compound, the Potency [4] was “inactive” and the Potency [5] was “inactive”.

With O=C(Nc1ccccc1)c1ccccc1Br the Potency [1] was “inactive”, the Potency [2] was “inactive” and the Potency [3] was “inactive”. The Potency [4] was “inactive” and the Potency [5] was “inactive”.

OC(c1ccc(Cl)c(Cl)c1)c1ncc(-c2ccc(Cl)cc2)[nH]1 (stereo not given) was tested, and the Potency [1] was “inactive”, the Potency [2] was “inactive” and the activation [3] was -3.18% [at 17.1 µM, percent relative to cAMP agonist control]. The Potency [4] was “inactive” and the activity change, negative = inhibition [5] was -2.17% [at 30.8 µM].

With COc1cccc(CNC(=O)CCCn2nc(C)c3c(C)n(-c4ccc(C)cc4)nc3c2=O)c1OC the Potency [1] was “inactive”, the Potency [2] was “inactive” and the Potency [3] was “inactive”. For the same compound, the Potency [4] was “inactive” and the Potency [5] was “inactive”.

With Oc1ccc(NCc2ccccc2OCc2ccc(Cl)cc2)cc1 the Potency [1] was 75.7 µM (active), the Potency [2] was “inactive” and the Potency [3] was “inactive”. For the same compound, the Potency [4] was “inactive” and the Potency [5] was “inactive”.

With O=C(Nc1cccc(Cl)c1)C1CCCN(C2=NS(=O)(=O)c3ccccc32)C1 (stereo not given) the Potency [1] was “inactive”, the Potency [2] was “inactive” and the Potency [3] was “inactive”. The Potency [4] was “inactive” and the Potency [5] was “inactive”.

In the case of Cc1ccc(S(=O)(=O)Nc2cccc(C(=O)NCC(c3ccco3)N3CCCCC3)c2)cc1F (stereo not given), the Potency [1] is reported as “inactive”, the Potency [2] is reported as “inactive” and the Potency [3] is reported as “inactive”. For the same compound, the Potency [4] was “inactive” and the Potency [5] was “inactive”.
